SKOV3 invasion: Primary qHTS assay for Inhibitors of ovarian cancer metastasis using an organotypic tumor microenvironment (TME) model; SKOV3ip1-GFP adhesion/invasion on 3D omental model, fluorescence; Potency, µM (series often up to 45.8 µM), hits mostly inhibitors; 46,000 tested, 0.1% active; AID 1963576, 2024; further: nearly all actives have a fitted effect of over 65% in size
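A 3D layer of primary human omental fibroblasts, mesothelial cells, fibronectin and collagen I, grown 48 hr, received SKOV3ip1-GFP cells in serum-free medium plus compounds at 0.36-46 umol/L. After 2 hr RT and 16 hr 37 C, fixed adherent GFP cells were counted; normalized to DMSO and tomatine.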
PMP22 txn prim: Cell-based coincidence reporter assay to measure PMP22 gene transcription in S16 Pmp22-F2sN cells - Primary screen. S16 Pmp22-F2sN Schwann cells, FLuc/NLuc coincidence luminescence, 24 h. Potency, µM (series often up to 57.5 µM), hits mostly inhibitors. 43,000 tested, 2% active. AID 1508649, 2021; active means clear falling dose curves in both reporters; inconclusive means both reporters move, but less clearly or upward; inactive means either reporter flat; the % is the NLuc reporter signal
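S16 Schwann cells carrying FLuc/NLuc coincidence reporter in the Pmp22 3' UTR treated with compound 24 h at 37C; FLuc then NLuc luminescence read sequentially by dual-luciferase reagents.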
p53null 32C kill: qHTS Screen for Compounds that Selectively Target Cancer Cells with p53 Mutations: Cytotoxicity of p53 Null Cells at the Permissive Temperature | H1299-neo p53 null cells, ATP luminescence, 24 h, 32C | AID 903, 2007 | Potency, µM (top dose mostly 46.1 µM), usual class: cytotoxic | 55,000 tested, 0.62% active; further: nearly all actives have a fitted effect of over 55% in size
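Luminescent ATP readout gave cell viability of p53-null H1299-neo cells after a 24 h compound exposure at the permissive 32C. Titrations ran up to 46 uM, and AC50s were fitted with the standard Hill equation.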
p53null 39C kill: qHTS Screen for Compounds that Selectively Target Cancer Cells with p53 Mutations: Cytotoxicity of p53 Null Cells at the Nonpermissive Temperature. H1299 p53-null (neo) cells, 39C, ATPlite viability, 24 h. Potency, µM (titrated, usually from 46.1 µM), most hits filed as cytotoxic. 55,000 tested, 0.97% active. AID 904, 2007; further: nearly all actives have a fitted effect of over 50% in size
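Temperature-shift cytotoxicity format: compound titrations on p53-null or A138V-expressing H1299 cells held 24 hr at 39C, cell ATP then measured, AC50 from Hill model.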
mTORC1 inh: Acumen qHTS Assay for Inhibitors of the mTORC1 Signaling Pathway in MEF (Tsc2-/-, p53-/-) Cells: Sytravon; Tsc2-/- p53-/- MEF, phospho-rpS6 immunofluorescence/PI, 24 h; Potency, µM (highest dose often 38.3 µM), hits mostly inhibitors; 44,000 tested, 0.78% active; AID 493208, 2011; further: nearly all actives have a fitted effect of over 50% in size
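Readout is phospho-S6 Alexa 488 signal normalized to PI per well, reported as % active cells with thresholds set from rapamycin (7.5 nM) and DMSO controls. Cells: Tsc2-/-, p53-/- MEFs, 24 hrs compound at 37 C; PI cell number serves as viability.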
S16 viability: Cell viability qHTS assay in S16 Pmp22-F2sN cells; S16 Pmp22-F2sN Schwann cells (luciferase reporters placed in the Pmp22 gene) viability, CellTiter-Glo, 24 h; 43,000 tested, 0.48% active; Potency, µM (doses to about 57.5 µM), actives largely listed as cytotoxic; AID 1508642, 2021; further: nearly all actives have a fitted effect of over 65% in size
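Seed 500-1,000 S16 Pmp22-F2sN cells per well in phenol-red-free DMEM with 10% heat-inactivated FBS; pin-add 23 nL compound; incubate 24 h at 37C; add CellTiter-Glo, wait 15 min protected from light; read luminescence.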
NLuc saturating: Biochemical NLuc saturation counterscreen for small molecule modulators of PMP22 gene expression - Nano-Glo assay; shares compounds with PMP22 txn prim; Secreted NLuc enzyme (filtered S16 cell medium), Nano-Glo luminescence; 690 tested, 4% active; Potency, µM (top dose mostly 57.5 µM), actives largely listed as inhibitors; AID 1508638, 2021
NLuc Km ctr: Biochemical coelenterazine-based NLuc counterscreen for small molecule modulators of PMP22 gene expression - Km assay. shares compounds with PMP22 txn prim. secreted NLuc enzyme, coelenterazine luminescence, Km conditions. Potency, µM (series often up to 57.5 µM), hits mostly inhibitors. 690 tested, 5% active
FLuc counter: Biochemical FLuc counterscreen for small molecule modulators of PMP22 gene expression; purified P. pyralis FLuc, luminescence, 10 min; 690 tested, under 10 active; shares compounds with PMP22 txn prim; Potency, µM (top dose mostly 57.5 µM), usual class: inhibitors; AID 1508640, 2021
Target sequence (P08659 whole entry, looked up): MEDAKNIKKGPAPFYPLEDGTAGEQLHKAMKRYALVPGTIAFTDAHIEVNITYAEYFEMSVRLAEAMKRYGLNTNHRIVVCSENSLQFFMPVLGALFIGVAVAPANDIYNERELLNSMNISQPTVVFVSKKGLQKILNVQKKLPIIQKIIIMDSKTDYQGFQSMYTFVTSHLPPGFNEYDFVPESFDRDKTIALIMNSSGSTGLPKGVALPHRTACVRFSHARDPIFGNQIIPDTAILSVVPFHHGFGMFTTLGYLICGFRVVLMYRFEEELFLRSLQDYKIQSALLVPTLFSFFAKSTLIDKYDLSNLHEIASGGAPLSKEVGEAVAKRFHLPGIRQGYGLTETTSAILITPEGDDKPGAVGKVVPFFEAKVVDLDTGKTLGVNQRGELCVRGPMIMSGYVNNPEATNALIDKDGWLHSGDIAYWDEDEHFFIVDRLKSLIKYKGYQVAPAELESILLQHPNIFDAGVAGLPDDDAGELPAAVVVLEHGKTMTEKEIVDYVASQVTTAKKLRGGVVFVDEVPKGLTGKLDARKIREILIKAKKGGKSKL
S16 viab conf: Cell viability qHTS assay in S16 Pmp22-F2sN cells - Confirmatory screen. 690 tested, 7% active. S16 Schwann cells viability, CellTiter-Glo ATP luminescence, 24 h. shares compounds with PMP22 txn prim. Potency, µM (highest dose often 57.5 µM), actives largely listed as cytotoxic
PMP22 txn conf: Cell-based coincidence reporter assay to measure PMP22 gene transcription in S16 Pmp22-F2sN cells - Confirmatory screen; 690 tested, 22% active; shares compounds with PMP22 txn prim; Potency, µM (highest dose often 57.5 µM), actives largely listed as inhibitors; S16 Schwann cells Pmp22-F2sN, dual luciferase, 24 h; active means clear falling dose curves in both reporters; inconclusive means both reporters move, but less clearly or upward; inactive means either reporter flat; the % is the FLuc reporter signal
PMP22 HiBiT cnf: Cell-based HiBiT reporter assay to measure PMP22 protein expression in S16 Pmp22-HiBiT cells - Confirmatory screen; shares compounds with PMP22 txn prim; S16 Schwann cells Pmp22-HiBiT, luminescence, 48 h; Potency, µM (highest dose often 27.9 µM), actives largely listed as inhibitors; 95 tested, under 10 active; AID 1508647, 2021
Target sequence (P25094 whole entry, looked up): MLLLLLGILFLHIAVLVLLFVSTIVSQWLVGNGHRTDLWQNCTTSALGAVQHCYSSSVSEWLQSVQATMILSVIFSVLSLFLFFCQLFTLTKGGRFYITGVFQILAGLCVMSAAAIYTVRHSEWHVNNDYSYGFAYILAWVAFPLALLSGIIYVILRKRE
Large screens that a line does not name were inactive (follow-up assays come after a bar, where shown). Only some compounds are listed: those with a hit (about 3.1% of all), similar ones and a draw of the others. Unless noted, the call rests on the fitted dose curve; in most records, active means well fitted curve in the direction sought with a large enough effect; inconclusive means small, poorly fitted or top-dose-only effect, or another doubt; inactive means no such curve, though single readings can be large; an effect the other way counts as inactive or inconclusive.

Cc1ccccc1C(C(=O)NC1CCCC1)N(C(=O)Cn1cnc2ccccc21)c1cccc(F)c1 (stereo unspecified)	none (no result: PMP22 txn prim, p53null 32C kill, p53null 39C kill, mTORC1 inh, S16 viability)
COc1ccc(NC(=O)CSc2nc(-c3ccco3)cc(C(F)(F)F)n2)cc1	PMP22 txn prim inconclusive | NLuc saturating inactive | NLuc Km ctr inactive | FLuc counter inactive | S16 viab conf inactive | PMP22 txn conf inactive
CCSc1nnc2c(n1)OC(c1ccc(C)cc1)N(C(C)=O)c1ccccc1-2 (stereo unspecified)	PMP22 txn prim inconclusive | NLuc saturating inconclusive | NLuc Km ctr inactive | FLuc counter inactive | S16 viab conf inactive | PMP22 txn conf inactive
CCn1c(=O)c2cc(C(=O)NCCCN3CCN(C)CC3)sc2c2ccccc21	PMP22 txn prim 11µM | NLuc saturating inactive | NLuc Km ctr inactive | FLuc counter inactive | S16 viab conf inactive | PMP22 txn conf inactive
CC(=O)Nc1cccc(NC(=O)C(=O)NCCc2sc(-c3ccccc3)nc2C)c1	PMP22 txn prim 2.5µM, mTORC1 inh inconclusive | NLuc saturating inactive | NLuc Km ctr inconclusive | FLuc counter inactive | S16 viab conf inactive | PMP22 txn conf 3.6µM
OCCC#Cc1nc(-c2ccc(F)cc2)c(-c2ccncc2)n1CCCc1ccccc1	none (no result: PMP22 txn prim, p53null 32C kill, p53null 39C kill, mTORC1 inh, S16 viability)
CON=C(C(=O)N[C@@H]1C(=O)N2C(C(=O)O)=C(CSC(=O)c3ccco3)CS[C@H]12)c1csc(N)n1	none (no result: PMP22 txn prim, p53null 32C kill, p53null 39C kill, mTORC1 inh, S16 viability)
COc1nnc(-c2ccc(N3CCCCC3)c(NC(=O)c3ccc(Cl)cc3)c2)c2ccccc12	PMP22 txn prim 15µM | NLuc saturating inconclusive | NLuc Km ctr inactive | FLuc counter inactive | S16 viab conf inactive | PMP22 txn conf inconclusive
CCOc1ccc(NC(=O)c2cc3sc(Cl)cc3n2CC)cc1	PMP22 txn prim 12µM | NLuc saturating inactive | NLuc Km ctr inactive | FLuc counter inactive | S16 viab conf inactive | PMP22 txn conf inconclusive
Cn1nnnc1SCCCNCc1cccc(OCc2ccccc2)c1	PMP22 txn prim 20µM | NLuc saturating inactive | NLuc Km ctr inactive | FLuc counter inactive | S16 viab conf inactive | PMP22 txn conf inactive
Cn1c(CNc2ccc(C(=N)N)cc2)nc2cc(C(=O)N(CCC(=O)O)c3ccccn3)ccc21	none (no result: PMP22 txn prim, p53null 32C kill, p53null 39C kill, mTORC1 inh, S16 viability)
COc1cccc(CNC(=O)Nc2ccc3c(c2)N(C)C(=O)c2ccccc2S3)c1	PMP22 txn prim 18µM, S16 viability inconclusive | NLuc saturating inconclusive | NLuc Km ctr inconclusive | FLuc counter inactive | S16 viab conf inactive | PMP22 txn conf inconclusive
O=C(Nc1nc2ccc(F)cc2s1)c1nc(S(=O)(=O)Cc2ccccc2F)ncc1Cl	SKOV3 invasion inconclusive, PMP22 txn prim 9.46µM, p53null 32C kill inconclusive, p53null 39C kill inconclusive, mTORC1 inh inconclusive, S16 viability inconclusive | NLuc saturating inactive | NLuc Km ctr inconclusive | FLuc counter inactive | S16 viab conf inconclusive | PMP22 txn conf 12.9µM
O=C(NCCSc1c(-c2ccc(Br)cc2)[nH]c2ccccc12)c1ccc(S(=O)(=O)N2CCOCC2)cc1	PMP22 txn prim 8µM | NLuc saturating inactive | NLuc Km ctr inactive | FLuc counter inactive | S16 viab conf inactive | PMP22 txn conf inconclusive
O=C(Cn1c(=O)n(Cc2ccccc2)c(=O)c2sc3ccccc3c21)Nc1ccccc1	PMP22 txn prim inconclusive, p53null 32C kill inconclusive
CCOc1ccccc1NC(=O)C(=O)NCCc1sc(-c2cccc(F)c2)nc1C	PMP22 txn prim inconclusive | NLuc saturating inactive | NLuc Km ctr inactive | FLuc counter inactive | S16 viab conf inactive | PMP22 txn conf inconclusive
O=C(Nc1cccc(Cl)c1)c1cnc[nH]1	none
COc1nnc(-c2ccc(N3CCCCC3)c(NC(=O)c3ccccc3)c2)c2ccccc12	PMP22 txn prim 14µM, S16 viability inconclusive | NLuc saturating inconclusive | NLuc Km ctr inconclusive | FLuc counter inactive | S16 viab conf inactive | PMP22 txn conf inconclusive
COc1cccc2c1C(=O)c1c(O)c3c(c(O)c1C2=O)C[C@@](O)(C(C)=O)C[C@H]3O[C@H]1C[C@H](N)[C@H](O)[C@H](C)O1	none (no result: PMP22 txn prim, p53null 32C kill, p53null 39C kill, mTORC1 inh, S16 viability)
COc1ccc(NC(=O)CSc2nc(-c3cccs3)cc(C(F)(F)F)n2)cc1Cl	PMP22 txn prim inconclusive
CC1CCN(S(=O)(=O)c2ccc3ncn(CC(=O)Nc4ccccc4C(F)(F)F)c(=O)c3c2)CC1	PMP22 txn prim inconclusive (no result: p53null 32C kill, p53null 39C kill) | NLuc saturating inactive | NLuc Km ctr inactive | FLuc counter inactive | S16 viab conf inactive | PMP22 txn conf inactive
O=S(=O)(NCCc1csc2nc(-c3ccc(Cl)cc3)nn12)c1ccc(Oc2ccccc2)cc1	PMP22 txn prim 13µM | NLuc saturating inactive | NLuc Km ctr inactive | FLuc counter inactive | S16 viab conf inactive | PMP22 txn conf inconclusive
